Measured values published in PubChem BioAssay (EPA / NIEHS).
Calls of active or inactive are those of the source. The calls were made as follows: active = hit-call score of the fitted dose curve at least 0.9, where 1 is the maximum; inactive = score below 0.9.

How the values were obtained:
Conditions in all cases: mRNA level, 48 h; actives raise or lower the signal
[1] = read-out: ABC Transporter (ABCC3), ABCC3 (gene 8714); assay: LTEA_HepaRG_ABCC3: Life Technologies and Expression Analysis (LTEA) Assay for ABC Transporter (ABCC3) using HepaRG (AID 2283462)
Procedure, shortened: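 qRT-PCR read-out of ABCC3 transcript, normalized to three housekeeping genes (ACTB, GAPDH, POLR2A), after 48 h chemical exposure of human HepaRG cells. Eight half-log concentrations, highest 100 uM, in 0.5% DMSO; gain or loss fitted relative to DMSO baseline.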

[2] = read-out: ABC Transporter (ABCB11), ABCB11 (gene 8647); assay: LTEA_HepaRG_ABCB11: Life Technologies and Expression Analysis (LTEA) Assay for ABC Transporter (ABCB11) using HepaRG (AID 2283463)
Procedure, shortened: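 Using HepaRG cultures held in 0.5% DMSO, chemicals were tested at half-log dilutions from 100 uM for 48 h. Induction or suppression of ABCB11 mRNA, normalized to ACTB, GAPDH and POLR2A, was fitted bidirectionally against vehicle.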

[3] = read-out: ABC Transporter (ABCC2), ABCC2 (gene 1244); assay: LTEA_HepaRG_ABCC2: Life Technologies and Expression Analysis (LTEA) Assay for ABC Transporter (ABCC2) using HepaRG (AID 2283464)
Procedure, shortened: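 qRT-PCR (TaqMan, Fluidigm array) read-out of ABCC2 mRNA, normalized to three housekeeping genes. Differentiated HepaRG cells were treated 48 h in serum-free induction medium with 8-point half-log series from 100 uM in 0.5% DMSO; curves fitted bidirectionally relative to DMSO.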

[4] = read-out: Broad substrate specificity ATP-binding cassette transporter ABCG2 (Homo sapiens) (UniProt Q9UNQ0); assay: LTEA_HepaRG_ABCG2: Life Technologies and Expression Analysis (LTEA) Assay for ABC Transporter (ABCG2) using HepaRG (AID 2283465)
Procedure, shortened: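 Gene expression of ABCG2 in HepaRG liver cells is quantified by qRT-PCR following 48 h exposure across an eight-point series topping at 100 uM. Values come from bidirectional fitting relative to DMSO vehicle.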

[5] = read-out: ATP-citrate lyase (ACLY), ACLY (gene 47); assay: LTEA_HepaRG_ACLY: Life Technologies and Expression Analysis (LTEA) Assay for ATP-citrate lyase (ACLY) using HepaRG (AID 2283466)
Procedure, shortened: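 ACLY expression changes in human HepaRG liver cells are quantified by qRT-PCR after 48 h exposure to test chemicals (maximum 100 uM, half-log steps). Values are fitted in both directions relative to 0.5% DMSO vehicle.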

[6] = read-out: Alkaline Phosphatase, Placental (ALPP) gene, ALPP (gene 250); assay: LTEA_HepaRG_ALPP: Life Technologies and Expression Analysis (LTEA) Assay for Alkaline Phosphatase, Placental (ALPP) gene using HepaRG (AID 2283468);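 also: differentiated human HepaRG liver cells in serum-free induction medium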
Procedure, shortened: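 qRT-PCR readout of ALPP mRNA (Fluidigm TaqMan), normalized to ACTB/GAPDH/POLR2A, after 48 h chemical exposure of HepaRG cells; 8-point half-log series, top 100 uM, 0.5% DMSO vehicle. Bidirectional curve fit versus DMSO baseline.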

[7] = read-out: Bcl-2 (BAD) gene, BAD (gene 572); assay: LTEA_HepaRG_BAD: Life Technologies and Expression Analysis (LTEA) Assay for Bcl-2 (BAD) gene using HepaRG (AID 2283469)
Procedure, shortened: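 Activity values reflect up- or down-regulation of BAD mRNA in human HepaRG hepatic cells treated 48 h in serum-free medium, with eight-point half-log dosing capped at 100 uM and 0.5% DMSO vehicle.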

[8] = read-out: Bcl-2 (BAX) gene, BAX (gene 581); assay: LTEA_HepaRG_BAX: Life Technologies and Expression Analysis (LTEA) Assay for Bcl-2 (BAX) gene using HepaRG (AID 2283470)
Procedure, shortened: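 qRT-PCR read-out of BAX mRNA, normalized to three housekeeping genes, after 48 h chemical exposure of human HepaRG cells in serum-free induction medium; eight-point half-log series, top 100 uM, 0.5% DMSO vehicle; bidirectional fit versus DMSO.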

[9] = read-out: BCL2L11 (gene 10018); assay: LTEA_HepaRG_BCL2L11: Life Technologies and Expression Analysis (LTEA) Assay for Bcl-2 (BCL2L11) gene using HepaRG (AID 2283473)
Procedure, shortened: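 HepaRG, 48 h exposure, 8-pt half-log series from 100 uM in 0.5% DMSO, duplicates; qRT-PCR (Fluidigm TaqMan) for BCL2L11, housekeeping-normalized; bidirectional curve fit relative to DMSO baseline.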

[10] = read-out: Apolipoprotein A-V (APOA5) gene, APOA5 (gene 116519); assay: LTEA_HepaRG_APOA5: Life Technologies and Expression Analysis (LTEA) Assay for Apolipoprotein A-V (APOA5) gene using HepaRG (AID 2283474)
Procedure, shortened: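 HepaRG, 48 h chemical exposure in serum-free induction medium, 8-pt half-log series (top 100 uM), 0.5% DMSO vehicle, duplicates. Readout: APOA5 mRNA by qRT-PCR, housekeeping-normalized; bidirectional fit vs DMSO baseline.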

[11] = read-out: Apoptosis regulator Bcl-2 (Homo sapiens) (UniProt P10415); assay: LTEA_HepaRG_BCL2: Life Technologies and Expression Analysis (LTEA) Assay for Bcl-2 gene using HepaRG (AID 2283475)
Procedure, shortened: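 qRT-PCR read-out (Fluidigm TaqMan) of BCL2 transcript, normalised to three housekeeping genes, after 48 h chemical exposure of HepaRG cells; 8-point half-log series, top 100 uM, 0.5% DMSO vehicle. Gain or loss of signal fitted relative to DMSO baseline.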

[12] = read-out: Bcl-2 (BID) gene, BID (gene 637); assay: LTEA_HepaRG_BID: Life Technologies and Expression Analysis (LTEA) Assay for Bcl-2 (BID) gene using HepaRG (AID 2283476)
Procedure, shortened: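 HepaRG, 48 h exposure, 8-pt half-log series, top 100 uM, 0.5% DMSO vehicle, duplicates. Readout: BID mRNA by TaqMan qRT-PCR; housekeeping-normalized; bidirectional curve fit vs DMSO baseline.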

[13] = read-out: Caspase-3 (Homo sapiens) (UniProt P42574); assay: LTEA_HepaRG_CASP3: Life Technologies and Expression Analysis (LTEA) Assay for cysteine-aspartic acid protease (CASP3) using HepaRG (AID 2283477)
Procedure, shortened: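 HepaRG, 48 h exposure, 8 conc. (top 100 uM, half-log steps, duplicate), 0.5% DMSO vehicle; qRT-PCR of CASP3 transcript, housekeeping-normalised (ACTB/GAPDH/POLR2A); bidirectional curve fit vs DMSO baseline.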

[14] = read-out: Cytochrome P450 (CYP1A2), CYP1A2 (gene 1544); assay: LTEA_HepaRG_CYP1A2: Life Technologies and Expression Analysis (LTEA) Assay for Cytochrome P450 (CYP1A2) using HepaRG (AID 2283479)
Procedure, shortened: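 HepaRG, 48 h exposure, top 100 uM, half-log 8-pt, 0.5% DMSO vehicle, duplicates. Readout: TaqMan qRT-PCR of CYP1A2 mRNA, housekeeping-normalized (ACTB/GAPDH/POLR2A). Gain/loss fit relative to DMSO baseline.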

[15] = read-out: cysteine-aspartic acid protease (CASP8), CASP8 (gene 841); assay: LTEA_HepaRG_CASP8: Life Technologies and Expression Analysis (LTEA) Assay for cysteine-aspartic acid protease (CASP8) using HepaRG (AID 2283480)
Procedure, shortened: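 Concentration-response in duplicate up to 100 uM (half-log steps, 0.5% DMSO) on differentiated HepaRG cultures for 48 h. Expression change of CASP8 mRNA is determined by TaqMan qRT-PCR with housekeeping-gene normalization.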

[16] = read-out: Cytochrome P450 (CYP2B6), CYP2B6 (gene 1555); assay: LTEA_HepaRG_CYP2B6: Life Technologies and Expression Analysis (LTEA) Assay for Cytochrome P450 (CYP2B6) using HepaRG (AID 2283481)
Procedure, shortened: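 Read-out is CYP2B6 mRNA by TaqMan qRT-PCR, normalized to three housekeeping genes and fitted bidirectionally against 0.5% DMSO baseline. Human HepaRG cells received test chemicals for 48 h, top concentration 100 uM, half-log dilutions.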

[17] = read-out: Cytochrome P450 (CYP24A1), CYP24A1 (gene 1591); assay: LTEA_HepaRG_CYP24A1: Life Technologies and Expression Analysis (LTEA) Assay for Cytochrome P450 (CYP24A1) using HepaRG (AID 2283478)
Procedure, shortened: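 qRT-PCR read-out: CYP24A1 transcript levels normalized to three housekeeping genes, bidirectional curve fits against 0.5% DMSO baseline. Human HepaRG cells treated 48 h with chemicals at eight concentrations from 100 uM in half-log steps.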

[18] = read-out: Alpha-fetoprotein (AFP) gene, AFP (gene 174); assay: LTEA_HepaRG_AFP: Life Technologies and Expression Analysis (LTEA) Assay for Alpha-fetoprotein (AFP) gene using HepaRG (AID 2283472)
Procedure, shortened: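 qRT-PCR (Fluidigm TaqMan) readout of AFP transcript, normalized to three housekeeping genes, fitted bidirectionally against 0.5% DMSO baseline. HepaRG cells received chemicals for 48 h in serum-free induction medium, top concentration 100 uM, half-log steps.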

Measured: AC50

Chain of Apoptosis regulator Bcl-2 (Homo sapiens) (P10415 whole entry, looked up): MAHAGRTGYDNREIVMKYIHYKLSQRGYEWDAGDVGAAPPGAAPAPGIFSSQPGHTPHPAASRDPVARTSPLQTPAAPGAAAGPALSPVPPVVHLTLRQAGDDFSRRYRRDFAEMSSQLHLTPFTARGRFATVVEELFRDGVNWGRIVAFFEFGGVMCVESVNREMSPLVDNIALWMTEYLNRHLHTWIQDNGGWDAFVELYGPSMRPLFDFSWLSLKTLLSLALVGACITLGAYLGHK
Chain of Broad substrate specificity ATP-binding cassette transporter ABCG2 (Homo sapiens) (Q9UNQ0 whole entry, looked up): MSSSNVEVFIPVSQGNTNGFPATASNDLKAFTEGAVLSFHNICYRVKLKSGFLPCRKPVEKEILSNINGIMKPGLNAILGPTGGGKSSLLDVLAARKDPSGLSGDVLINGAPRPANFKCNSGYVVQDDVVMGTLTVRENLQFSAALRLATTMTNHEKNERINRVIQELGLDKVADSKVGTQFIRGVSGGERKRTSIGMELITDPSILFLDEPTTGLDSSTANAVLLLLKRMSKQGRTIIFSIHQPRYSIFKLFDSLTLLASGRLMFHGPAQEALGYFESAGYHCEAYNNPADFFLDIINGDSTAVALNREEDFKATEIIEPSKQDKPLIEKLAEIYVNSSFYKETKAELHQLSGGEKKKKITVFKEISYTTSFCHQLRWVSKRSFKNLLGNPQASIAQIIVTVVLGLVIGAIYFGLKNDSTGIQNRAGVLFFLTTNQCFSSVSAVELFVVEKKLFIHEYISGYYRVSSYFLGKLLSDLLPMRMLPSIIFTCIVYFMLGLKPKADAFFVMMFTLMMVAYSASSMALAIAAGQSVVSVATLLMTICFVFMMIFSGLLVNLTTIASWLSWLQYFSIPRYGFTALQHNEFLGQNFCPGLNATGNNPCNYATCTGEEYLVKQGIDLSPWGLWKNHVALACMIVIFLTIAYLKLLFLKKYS
Chain of Caspase-3 (Homo sapiens) (P42574 whole entry, looked up): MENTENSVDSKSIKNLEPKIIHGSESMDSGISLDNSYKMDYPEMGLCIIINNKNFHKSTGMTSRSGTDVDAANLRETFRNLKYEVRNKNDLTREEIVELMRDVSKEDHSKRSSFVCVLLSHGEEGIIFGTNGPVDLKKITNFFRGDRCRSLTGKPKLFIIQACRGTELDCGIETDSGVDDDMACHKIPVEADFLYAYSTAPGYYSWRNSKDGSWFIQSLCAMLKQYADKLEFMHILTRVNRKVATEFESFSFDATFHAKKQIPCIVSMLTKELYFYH

CN1C(=O)N(c2ccccc2Br)Cc2cnc(Nc3ccc4c(c3)OCC(CO)O4)nc21 (stereo not drawn)
inactive: [4] | [7] | [9]
active: [1] 28.6 µM | [2] 80.3 µM | [3] 77.1 µM | [5] 50 µM | [6] 2.93 µM | [8] 12.9 µM | [10] 90.3 µM | [11] 89.1 µM | [12] 70.7 µM | [13] 66.4 µM | [14] 90.9 µM | [15] 85.8 µM | [16] 74.3 µM

OC12N=C(c3ccccc3)SC1Cc1cc(Cl)ccc12 (stereo not drawn)
inactive: [3] | [7] | [8] | [12] | [13] | [17] | [15]
active: [1] 21 µM | [2] 16.7 µM | [4] 16.7 µM | [5] 0.377 µM | [6] 35.7 µM | [9] 2.86 µM | [10] 25.2 µM | [11] 20.3 µM | [14] 1.25 µM | [16] 11.6 µM

C[C@]12CC[C@@H]3c4ccc(O)cc4CC[C@H]3[C@@H]1CC[C@H]2O
active: [2] 69 µM | [4] 5.42 µM | [6] 50 µM | [10] 50 µM | [16] 1.19 µM
inactive: [1] | [3] | [5] | [7] | [8] | [9] | [11] | [12] | [13] | [17] | [14] | [15]

COc1cc(C(=O)NC2CCN(C)CC2)ccc1Nc1ncc2c(n1)N(C1CCCC1)CC(F)(F)C(=O)N2C
inactive: [8] | [18] | [11] | [17]
active: [1] 46.5 µM | [2] 4.65 µM | [3] 21.5 µM | [4] 4.65 µM | [5] 32.4 µM | [6] 3.13 µM | [7] 11.1 µM | [9] 46.5 µM | [10] 4.65 µM | [12] 4.65 µM | [13] 11.1 µM | [14] 4.65 µM | [15] 16.2 µM | [16] 0.151 µM
